Active and inactive are the calls of the source. The calls were made as follows: active = hit-call score of the fitted dose curve at least 0.9, where 1 is the maximum; inactive = score below 0.9.
Experiments:
[1] = ATG_CRE_CIS: Attagene CIS-FACTORIAL HepG2 Assay for human cAMP Responsive Element (CRE) binding protein 3 (AID 2282926); settings: HepG2 CRE cis-reporter, Attagene multiplexed mRNA; actives raise or lower the signal
Method in brief: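 Liver-derived HepG2, transfected with a CRE-containing reporter panel, exposed 24 h; transcript levels sized and quantified by capillary electrophoresis of labelled amplicons; signal changes either way referenced to vehicle.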

[2] = biological target: CCAAT/enhancer-binding protein beta (Homo sapiens) (UniProt P17676); test: ATG_C_EBP_CIS: Attagene CIS-FACTORIAL HepG2 Assay for human CCAAT/Enhancer Binding Protein (C/EBP) beta (AID 2282927); settings: HepG2 Attagene cis-factorial transcription factor reporter; actives raise or lower the signal
Method in brief: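 Endogenous transcription factor activity in human liver HepG2 cells is inferred from induction of a CEBPB-linked reporter mRNA. Exposure lasts 24 h; activity is fitted in both directions relative to DMSO.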

[3] = ATG_CMV_CIS: Attagene CIS-FACTORIAL HepG2 Assay for human CMV (Internal Marker) (AID 2282928); settings: HepG2 CMV promoter reporter, transcription factor profiling; actives raise or lower the signal;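 also: endpoint acts as a background internal control marker rather than a target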
Method in brief: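 Readout: fluorescent reporter cDNA fragments separated by capillary electrophoresis after RT-PCR and HpaI cut. Cells: HepG2 carrying transfected cis-promoter reporter constructs, dosed 24 h. Endpoint serves as background internal-marker control, fit bidirectionally versus DMSO.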

[4] = ATG_DR4_LXR_CIS: Attagene CIS-FACTORIAL HepG2 Assay for human Liver X Receptor (LXR), DR4 submotif (AID 2282929); settings: HepG2 Attagene DR4 cis-reporter, mRNA transcription; actives raise or lower the signal
Method in brief: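 DR4 cis-reporter in HepG2, 24 h exposure. Detection: RT-PCR, 6-FAM labelling, CE fragment analysis. Endpoint fitted bidirectionally, DMSO = baseline.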

[5] = ATG_AP_1_CIS: Attagene CIS-FACTORIAL HepG2 Assay for human Activator Protein 1 (AP-1) (AID 2282931); settings: HepG2 Attagene cis-factorial AP-1 reporter mRNA; actives raise or lower the signal
Method in brief: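 Cis-regulated reporter units transiently expressed in HepG2 report endogenous transcription-factor activity. Signal: reporter mRNA at 24 h, via RT-PCR and fluorescent capillary electrophoresis. Endpoint derived by bidirectional fitting, DMSO as negative control.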

[6] = ATG_AP_2_CIS: Attagene CIS-FACTORIAL HepG2 Assay for human Activator Protein 2 (AP-2) (AID 2282932); settings: HepG2 AP-2 cis-reporter, Attagene transcription factor profiling; actives raise or lower the signal
Method in brief: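 Transiently transfected HepG2 cells are exposed to chemical for 24 h. Reporter transcripts are then measured as fluorescence following RT-PCR and capillary separation, and gain- or loss-of-signal is fitted relative to DMSO.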

[7] = ATG_BRE_CIS: Attagene CIS-FACTORIAL HepG2 Assay for human Bone Morphogenetic Protein (BMP) Response Element (BRE) (AID 2282933); settings: HepG2 BMP response element reporter, Attagene transcription factor profiling; actives raise or lower the signal
Method in brief: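 Transient MRTU transfection of human HepG2 liver cells; 24 h compound treatment; total RNA isolated, reverse-transcribed, PCR-amplified, 6-FAM labelled, HpaI-cut, capillary electrophoresis. DMSO = negative control/baseline, bidirectional fit.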

[8] = biological target: Transcription factor E2F1 (Homo sapiens) (UniProt Q01094); test: ATG_E2F_CIS: Attagene CIS-FACTORIAL HepG2 Assay for human E2F Transcription Factor 1 (AID 2282935); settings: HepG2 Attagene cis-reporter, E2F reporter RNA transcripts; actives raise or lower the signal
Method in brief: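 Fluorescent RT-PCR products, digested with HpaI for 2 h at 37 C, are separated by capillary electrophoresis. Source RNA comes from transfected HepG2 cultures treated for 24 h.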

[9] = ATG_E_Box_CIS: Attagene CIS-FACTORIAL HepG2 Assay for human Enhancer Box (E-box) (AID 2282936); settings: HepG2 E-box cis-reporter transcription, actives raise or lower the signal
Method in brief: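 Fluorescent reporter fragments separated by capillary electrophoresis gave the signal; mRNA came from HepG2 cells transfected with cis-element reporters and treated 24 h. Curves fitted bidirectionally relative to DMSO controls.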

[10] = ATG_M_61_CIS: Attagene CIS-FACTORIAL HepG2 Assay for M61 Transcription Factor (Internal Marker) (AID 2282937); settings: HepG2 Attagene CIS-FACTORIAL M61 internal marker reporter; actives raise or lower the signal
Method in brief: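 Background-control endpoint: HepG2 cells with cis-regulated reporter constructs, 24 h exposure, reporter mRNA detected via fluorescent primer extension and capillary electrophoresis; values from bidirectional fitting with DMSO baseline.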

[11] = ATG_EGR_CIS: Attagene CIS-FACTORIAL HepG2 Assay for human Early Growth Response 1 (EGR1) (AID 2282938); settings: HepG2 Attagene CIS-FACTORIAL EGR reporter mRNA; actives raise or lower the signal
Method in brief: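 Endpoint derived by bidirectional fitting versus DMSO vehicle. Method: cis-promoter reporter units transfected into HepG2, 24 h dosing, RNA isolation, RT-PCR with 6-FAM primer extension and HpaI digestion, then capillary electrophoresis fluorescence detection.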

[12] = ATG_M_19_CIS: Attagene CIS-FACTORIAL HepG2 Assay for M19 Transcription Factor (Internal Marker) (AID 2282939); settings: HepG2 Attagene CIS-FACTORIAL M19 internal marker reporter; actives raise or lower the signal
Method in brief: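 Transfect HepG2 with MRTU reporter library → dose chemical, 24 h → isolate total RNA, reverse-transcribe with oligo(dT) → PCR, 6-FAM label, HpaI cut (2 h, 37 C) → capillary electrophoresis. Bidirectional fit vs DMSO.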

[13] = ATG_ERE_CIS: Attagene CIS-FACTORIAL HepG2 Assay for Estrogen Response Element (ERE) (AID 2282940); settings: HepG2 ERE cis-reporter, Attagene RNA transcript; actives raise or lower the signal
Method in brief: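 Transient MRTU transfection of human HepG2; cis-element promoters; 24 h dosing; total RNA → RT (oligo dT) → PCR → 6-FAM primer extension → HpaI digest → CE fluorescence. Bidirectional fit, DMSO baseline.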

[14] = ATG_Ets_CIS: Attagene CIS-FACTORIAL HepG2 Assay for human Erythroblast Transformation Specific (ETS) (AID 2282941); settings: HepG2 ETS cis-reporter transcription, actives raise or lower the signal
Method in brief: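 RT-PCR/capillary electrophoresis fluorescence read-out of reporter mRNA; HepG2 transient multi-reporter transfection; 24 h compound exposure; gain or loss of signal fitted bidirectionally relative to DMSO.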

[15] = ATG_FoxO_CIS: Attagene CIS-FACTORIAL HepG2 Assay for human Forkhead box O (FoxO) (AID 2282943); settings: HepG2 Attagene cis-reporter, FoxO element, mRNA; actives raise or lower the signal
Method in brief: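 HepG2, transient MRTU transfection (cis element, endogenous TFs). Dose 24 h. TriZol RNA → oligo(dT) RT → PCR → 6-FAM primer extension → HpaI cut → CE. Gain/loss vs DMSO.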

[16] = ATG_GATA_CIS: Attagene CIS-FACTORIAL HepG2 Assay for human GATA Binding Protein (AID 2282944); settings: HepG2 GATA cis-element reporter, Attagene multiplex mRNA; actives raise or lower the signal
Method in brief: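 Transient MRTU transfection, HepG2, 24 h compound exposure. Total RNA → oligo(dT) RT → PCR → 6-FAM primer extension → HpaI cut → CE. Bidirectional fit vs DMSO.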

[17] = biological target: Retinoic acid receptor alpha (Homo sapiens) (UniProt P10276); test: ATG_DR5_RAR_CIS: Attagene CIS-FACTORIAL HepG2 Assay for human Retinoic Acid Receptor Alpha (RARE), DR5 submotif (AID 2282934); settings: HepG2 Attagene cis-factorial RARE DR5 reporter, mRNA; actives raise or lower the signal;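 as to AC50: reporter responds to endogenous RAR alpha beta and gamma in HepG2 not RARA alone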
Method in brief: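 Transient MRTU transfection of HepG2; 24 h compound treatment; TriZol RNA, oligo(dT) RT, PCR, FAM labelling, capillary electrophoresis. Bidirectional fit vs DMSO. Endogenous TF activity at DR5 RARE.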

[18] = biological target: Hepatocyte nuclear factor 3-beta (Homo sapiens) (UniProt Q9Y261); test: ATG_FoxA2_CIS: Attagene CIS-FACTORIAL HepG2 Assay for human Forkhead box A2 (FOXA2) (AID 2282942); settings: HepG2 cis-reporter transcription factor activity, 24 h; actives raise or lower the signal
Method in brief: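 Measured: reporter mRNA induction or loss in HepG2 transiently carrying multiple cis-regulated reporter units, 24 h after dosing. Quantified by RT-PCR plus capillary electrophoresis, normalised to DMSO.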

[19] = biological target: Aryl hydrocarbon receptor (Homo sapiens) (UniProt P35869); test: ATG_Ahr_CIS: Attagene CIS-FACTORIAL HepG2 Assay for human Aryl Hydrocarbon Receptor (Ahr) (AID 2282930); settings: HepG2 AhR cis-factorial reporter transcription; actives raise or lower the signal
Method in brief: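 Transient MRTU transfection of HepG2 → 24 h compound exposure → total RNA, oligo(dT) RT → PCR, 6-FAM extension, HpaI cut → CE fluorescence. DMSO = baseline; bidirectional curve fit.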

Measured: AC50

Sequence of Hepatocyte nuclear factor 3-beta (Homo sapiens) (Q9Y261 whole entry, looked up): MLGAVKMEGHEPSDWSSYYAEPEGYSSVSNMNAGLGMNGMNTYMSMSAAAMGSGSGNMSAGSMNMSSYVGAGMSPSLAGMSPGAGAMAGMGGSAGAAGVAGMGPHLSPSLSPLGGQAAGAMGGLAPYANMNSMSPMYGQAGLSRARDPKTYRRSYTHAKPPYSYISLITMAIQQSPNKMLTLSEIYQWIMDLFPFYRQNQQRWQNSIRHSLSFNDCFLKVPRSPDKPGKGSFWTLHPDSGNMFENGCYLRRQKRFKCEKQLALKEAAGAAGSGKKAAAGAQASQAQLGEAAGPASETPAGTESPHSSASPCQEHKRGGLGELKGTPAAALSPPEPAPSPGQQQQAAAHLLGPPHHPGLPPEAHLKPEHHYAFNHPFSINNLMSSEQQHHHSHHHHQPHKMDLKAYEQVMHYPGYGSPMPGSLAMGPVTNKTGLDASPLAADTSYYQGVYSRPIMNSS
Sequence of CCAAT/enhancer-binding protein beta (Homo sapiens) (P17676 whole entry, looked up): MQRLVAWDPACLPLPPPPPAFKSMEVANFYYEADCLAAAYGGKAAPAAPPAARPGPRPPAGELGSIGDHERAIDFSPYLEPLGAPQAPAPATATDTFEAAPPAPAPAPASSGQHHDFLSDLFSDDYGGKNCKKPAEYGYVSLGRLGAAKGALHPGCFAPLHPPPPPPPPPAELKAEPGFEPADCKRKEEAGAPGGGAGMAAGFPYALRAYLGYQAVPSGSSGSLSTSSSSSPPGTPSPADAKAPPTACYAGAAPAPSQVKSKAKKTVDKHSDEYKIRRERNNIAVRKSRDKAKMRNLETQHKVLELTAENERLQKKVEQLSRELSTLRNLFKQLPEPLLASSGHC
Sequence of Retinoic acid receptor alpha (Homo sapiens) (P10276 whole entry, looked up): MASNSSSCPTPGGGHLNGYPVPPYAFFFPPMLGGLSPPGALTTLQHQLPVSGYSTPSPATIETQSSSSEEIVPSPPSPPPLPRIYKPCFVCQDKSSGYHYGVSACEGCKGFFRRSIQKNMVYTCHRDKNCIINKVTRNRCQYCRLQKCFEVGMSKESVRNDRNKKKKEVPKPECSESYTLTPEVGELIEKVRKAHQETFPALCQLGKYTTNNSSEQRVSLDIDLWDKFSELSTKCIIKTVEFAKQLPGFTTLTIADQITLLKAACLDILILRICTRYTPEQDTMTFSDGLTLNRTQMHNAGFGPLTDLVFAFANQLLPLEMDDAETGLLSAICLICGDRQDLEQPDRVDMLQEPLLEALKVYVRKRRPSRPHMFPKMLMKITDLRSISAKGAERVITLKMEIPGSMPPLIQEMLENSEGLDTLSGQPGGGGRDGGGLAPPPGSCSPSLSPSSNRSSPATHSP
Sequence of Aryl hydrocarbon receptor (Homo sapiens) (P35869 whole entry, looked up): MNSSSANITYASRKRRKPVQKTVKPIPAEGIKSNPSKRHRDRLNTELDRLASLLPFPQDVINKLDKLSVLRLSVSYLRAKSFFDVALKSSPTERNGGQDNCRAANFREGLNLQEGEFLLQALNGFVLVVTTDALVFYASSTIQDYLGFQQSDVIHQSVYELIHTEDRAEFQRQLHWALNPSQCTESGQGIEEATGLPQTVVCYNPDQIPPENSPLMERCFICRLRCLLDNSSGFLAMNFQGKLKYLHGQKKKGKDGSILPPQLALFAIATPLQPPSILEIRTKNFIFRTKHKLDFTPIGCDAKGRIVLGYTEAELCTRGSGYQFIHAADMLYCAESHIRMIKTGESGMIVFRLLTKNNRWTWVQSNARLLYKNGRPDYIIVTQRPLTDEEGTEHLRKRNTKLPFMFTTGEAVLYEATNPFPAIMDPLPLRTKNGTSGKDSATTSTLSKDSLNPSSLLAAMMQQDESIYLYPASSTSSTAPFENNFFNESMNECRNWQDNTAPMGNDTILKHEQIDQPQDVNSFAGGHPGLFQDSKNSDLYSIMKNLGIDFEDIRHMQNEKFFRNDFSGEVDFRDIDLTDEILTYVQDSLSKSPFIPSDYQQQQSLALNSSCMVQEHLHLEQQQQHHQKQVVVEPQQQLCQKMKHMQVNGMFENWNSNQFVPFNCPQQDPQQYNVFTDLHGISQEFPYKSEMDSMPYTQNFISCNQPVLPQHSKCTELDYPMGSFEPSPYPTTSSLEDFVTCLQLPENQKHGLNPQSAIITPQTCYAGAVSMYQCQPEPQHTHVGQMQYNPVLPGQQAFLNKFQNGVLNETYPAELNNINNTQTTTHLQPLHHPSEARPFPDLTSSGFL
Sequence of Transcription factor E2F1 (Homo sapiens) (Q01094 whole entry, looked up): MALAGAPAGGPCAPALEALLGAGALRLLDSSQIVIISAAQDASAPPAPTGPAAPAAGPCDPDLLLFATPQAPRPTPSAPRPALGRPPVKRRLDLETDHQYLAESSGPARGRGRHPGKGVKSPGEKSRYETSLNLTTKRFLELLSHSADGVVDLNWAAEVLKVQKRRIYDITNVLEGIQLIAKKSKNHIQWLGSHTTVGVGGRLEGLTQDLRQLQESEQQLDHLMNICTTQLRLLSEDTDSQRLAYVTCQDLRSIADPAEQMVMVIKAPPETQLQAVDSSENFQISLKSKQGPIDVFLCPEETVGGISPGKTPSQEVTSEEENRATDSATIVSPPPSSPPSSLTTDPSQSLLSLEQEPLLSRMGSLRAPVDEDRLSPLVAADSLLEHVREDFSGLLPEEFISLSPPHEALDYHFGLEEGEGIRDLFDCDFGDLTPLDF

OCCOCCOCCO
not listed: [17] | [18] | [19]
inactive: all other assays above

CCCCCCCCN(C)C
not listed: [11] | [19]
inactive: all other assays above

OC(Cn1cncn1)(Cn1cncn1)c1ccc(F)cc1F
not listed: [17] | [18]
inactive: all other assays above

CCCC(CCC)C(=O)O
not listed: [4] | [15] | [17] | [18]
inactive: all other assays above

C[C@@H](Oc1ccc(CNC(=O)c2cccnc2Oc2ccc3c(c2)OCO3)c(F)c1)C(=O)O
not listed: [15] | [17]
inactive: all other assays above

C[C@]12C=CC(=O)C=C1CC[C@H]1[C@@H]3C[C@@H](O)[C@](O)(C(=O)CO)[C@@]3(C)C[C@H](O)[C@@]12F
active: [13] 17.8 µM
not listed: [15] | [17]
inactive: all other assays above

O=C(O)CO
not listed: [11] | [15] | [18]
inactive: all other assays above

O=C(O)c1ccc2c(c1)nc(C(=O)NC1CCN(C3CC3)CC1)n2Cc1cc(-c2ccc(Cl)s2)on1
not listed: [11] | [17] | [18]
inactive: all other assays above

OCc1ccccc1
not listed: [11] | [15] | [18]
inactive: all other assays above

NC(=O)N(O)[C@@H]1COc2cc(OCc3ccccc3)ccc21
active: [17] 406 nM
not listed: [11] | [18]
inactive: all other assays above

CCCc1ccccc1
not listed: [18] | [19]
inactive: all other assays above

CCOC(N)=O
not listed: [17] | [18] | [19]
inactive: all other assays above

C=CN1CCCC1=O
not listed: [11] | [17] | [18]
inactive: all other assays above

CCN(CC)C(=S)SSC(=S)N(CC)CC
active: [1] 76 µM | [3] 173 µM | [5] 25.8 µM | [7] 142 µM | [9] 18.9 µM | [14] 158 µM | [16] 158 µM
inactive: [2] | [19] | [6] | [8] | [10] | [12] | [13]

Reference: PubChem BioAssay (EPA / NIEHS)
